A short description of test [1]: cytotoxicity in PAX8-dependent RMG-1 cells, dose response, cell-based, cherry-pick (AID 687029;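 active means signal drop whose fitted half-maximal concentration is at most twice the top valid dose, in every test run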;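 further: cells exposed to compound for 96 hours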).
The nature of test [2]: cytotoxicity in IOSE-T80 ovarian epithelial cells, dose response, selectivity assay for PAX8 inhibitor project, cell-based, cherry-pick (AID 687032).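 Further: cells exposed to compound for 96 h before reading.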
Test [3] is described as follows: DNA binders by acridine orange displacement, dose response, counter-screen for EWS/Fli inhibitor project, biochemical, fluorescence polarization, cherry-pick (AID 720586;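 active means fitted curve reaches a 35% signal fall AC35 below twice the sample's top valid tested dose, actives reach about 48 µM in these data; inactive means the rest, including activity in the rising direction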;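 further: lower polarization ratio signals compound binding to DNA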).
The nature of test [4]: non-specific cell cytotoxicity, dose response, cytotoxicity control for PAX8 inhibitor project, plate reader, dry powder samples (AID 743021; call rule not given here).
A short description of test [5]: inhibitors of CMV-promoter luciferase reporter, dose response, counter-screen for Pax8 inhibitor project, cell-based, HEK293, luminescence, dry powder (AID 743020;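 active means signal-lowering compounds whose fitted half-maximal concentration is at or below twice the top tested dose in every run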;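 further: HEK293 cells stably expressing the CMV luciferase reporter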). On the technique in general: In a reporter assay the amount or activity of a reporter protein is the signal.

Each structure is given as a SMILES string. For part of these data: Results with a measured potency or affinity are listed apart. Results filed as inconclusive are left out. A number with no mark means an inactive call. The list shows a part of the results. Active and inactive are the calls of the source.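 How the source made its calls, unless noted: active means fitted half-maximal concentration for viability loss no higher than twice the top valid dose, in every repeat run; inconclusive means repeat runs disagree, flat partial loss, or poor curve fit; inactive means the rest.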

The text below walks through data of PubChem BioAssay.

For `COc1ccc(NC(=O)c2cc([N+](=O)[O-])ccc2O)cc1`, the compound was called inactive in test [1] and in test [2].
With `C#Cc1cc(N2CCN(C(=O)c3ccoc3)CC2)n2nc(-c3cccc(Cl)c3)cc2n1`, the call in test [1] and in test [2] was inactive.
`Cc1nn(-c2ccccc2)c(Cl)c1CN(C(=O)CCl)c1ccc(Cl)cc1`: the compound was called inactive in test [1] and in test [2].
For the compound `OC(CNCC(c1ccc(Cl)cc1Cl)c1c[nH]c2ccccc12)c1ccccc1` (configuration not stated), the result in test [1] and in test [2] was inactive.
Consider `NC1=CC(=O)C(=O)c2cccnc21`, for which the result in test [1], in test [2] and in test [4] was inactive. Besides, the AC35 result in test [3] was “inactive”.
Turning to `CCC[C@H](CN[C@@H](CNC)[C@H](C)CC)NCCc1cc(C(F)(F)F)cc(C(F)(F)F)c1`, the compound was classed as inactive in test [1] and in test [2].
For the compound `O=c1c(Br)c(Br)cnn1-c1ccccc1`, the outcome in test [1] and in test [2] was inactive.
For the compound `Cc1cc(C)c2nc(C)cc(N/N=C/c3ccc(O)cc3)c2c1`, the compound was called inactive in test [1] and in test [2].
In the case of `CC1OC(CC(=O)O)CC2=C1C(=O)c1c(O)cccc1C2=O` (configuration not stated), the result in test [1] and in test [2] was inactive.
With `Cc1cc(=O)n2c3c(c4c(cc13)c(CN(C)C)cc(=O)n4C)OC2`, the result in test [1] and in test [2] was inactive.
Take `COc1ccc(N(C(=O)CCl)C(C(=O)NCCc2ccccc2)c2cccs2)cc1Cl` (configuration not stated): the compound was called inactive in test [1] and in test [2].
Take `CCS(=O)(=O)c1ncc(Cl)c(C(=O)Nc2ccc(C)cc2)n1`: the result in test [1] and in test [2] was inactive.
On to `CN1CCN(CCCNC(=O)c2ccc(/C=C3\Oc4ccccc4N(Cc4ccc(Cl)cc4)C3=O)cc2)CC1`, for which the outcome in test [1] and in test [2] was inactive.
In the case of `CCS(=O)(=O)c1ncc(Cl)c(C(=O)Nc2ccc(S(=O)(=O)N(C)c3ccccc3)cc2)n1`, the compound was called inactive in test [1] and in test [2].
For the compound `COc1cccc(NC(=O)Nc2nc(-c3ccc(OC)c(OC)c3)cs2)c1`, the compound was classed as inactive in test [1] and in test [2].
On to `N#C[C@H]1[C@H](c2ccc(C#CC3CCCC3)cc2)[C@@H](CO)N1C(=O)Nc1ccc(F)cc1`, for which the outcome in test [1] and in test [2] was inactive.
Turning to `CC1CCN(c2ccc(-c3cccc(NC(=O)C(F)(F)F)c3)nn2)CC1`, the call in test [1] and in test [2] was inactive.
Turning to `N#C[C@@H]1[C@H](c2ccc(C#CC3CCCC3)cc2)[C@H](CO)N1C(=O)Nc1ccc(F)cc1`, the outcome in test [1] and in test [2] was inactive.
With `CCN(CC)S(=O)(=O)c1cc([N+](=O)[O-])ccc1NNC(=O)Nc1ccc(Cl)c(Cl)c1`, the compound was called inactive in test [1] and in test [2].
Turning to `C[C@H](CO)N1C[C@H](C)[C@@H](CN(C)S(=O)(=O)c2ccc(F)cc2)OCCCC[C@H](C)Oc2ccc(NS(=O)(=O)c3ccc(Cl)cc3)cc2C1=O`, the call in test [1] and in test [2] was inactive.
`CC(OC(=O)c1ccc(S(C)(=O)=O)c([N+](=O)[O-])c1)C(=O)NC1C2CC3CC(C2)CC1C3` (configuration not stated): the compound was called inactive in test [1] and in test [2].
For the compound `CC[C@@H](C)[C@H](CNC)NC[C@@H](Cc1cccc2ccccc12)NCCc1cccc(C(F)(F)F)c1`, the compound was classed as inactive in test [1] and in test [2].
For `COc1ccc(-c2sc3ccccc3c2-c2ccc(OCCN(C)C)cc2)cc1`, the call in test [1] and in test [2] was inactive.
For `COc1ccc(/C=N/Nc2cc(C)nc3ccc(Br)cc23)cc1`, the compound was classed as inactive in test [1] and in test [2].
Take `O=C(Nc1ccc2nc3n(c(=O)c2c1)CCCCC3)c1cc([N+](=O)[O-])ccc1F`: the result in test [1] and in test [2] was inactive.
For the compound `COc1ccccc1N(C(=O)CCl)c1cn(C(C)=O)c2ccccc12`, the call in test [1] and in test [2] was inactive.
With `COc1ccc(N(C(=O)CCl)C(C(=O)NC2CCCCC2)c2cccnc2)cc1` (configuration not stated), the outcome in test [1] and in test [2] was inactive.
`COc1cc(/C=N/Nc2nc(Nc3ccc(C)cc3)nc(-n3nc(C)cc3C)n2)cc(OC)c1OC`: the result in test [1] and in test [2] was inactive.
Turning to `O=c1cc(-c2ccc(O)cc2)oc2ccc3ccccc3c12`, the result in test [1] and in test [2] was inactive.
In the case of `CN(C[C@H]1N[C@@H](CO)[C@@H]1c1ccc(-c2cccnc2)cc1)C(=O)c1ccccc1`, the result in test [1] and in test [2] was inactive.
`O=C(C#Cc1ccccc1)c1ccco1`: the compound was classed as inactive in test [1] and in test [2].
On to `CC(=O)n1cc(N(C(=O)CCl)c2ccccc2)c2ccccc21`, for which the outcome in test [1] and in test [2] was inactive.
Take `COc1ccc(C#Cc2ccc([C@@H]3[C@H](CO)N4CCCCN(C(=O)Nc5cccc(F)c5)C[C@@H]34)cc2)cc1`: the compound was called inactive in test [1], in test [2] and in test [5].
With `COc1cccc(/C=C2/Sc3ccc(C(=O)NCCN4CCCCCC4)cc3NC2=O)c1`, the compound was classed as inactive in test [1], in test [2] and in test [5].
Turning to `O=S(=O)(c1ccc2c(c1)C(=NO)c1cc(S(=O)(=O)N3CCCCC3)ccc1-2)N1CCCCC1`, the result in test [1], in test [2] and in test [5] was inactive.
With `O=C(NC1CCCCC1)C(c1cccnc1)N(C(=O)CCl)c1ccccc1Cl` (configuration not stated), the outcome in test [1], in test [2] and in test [5] was inactive.
`CC1(C)CC(=O)C=C(C#CC2(O)CCCCC2)C1`: the result in test [1], in test [2] and in test [5] was inactive.
For the compound `CN(C[C@H]1N[C@@H](CO)[C@@H]1c1ccc(C2=CCCC2)cc1)C(=O)c1ccncc1`, the outcome in test [1], in test [2] and in test [5] was inactive.
Take `Cc1cc(N/N=C/c2ccc(O)c(C)c2O)nc(-c2ccccc2O)n1`: the result in test [1], in test [2] and in test [5] was inactive.
